Out of some 310,000 compounds screened, about 14,000 (4.5%) showed an effect of 50% or more. The effect is printed as a negative number. The list comes from a sample in which strong results are over-represented; it also holds similar structures and randomly drawn compounds.
What follows are molecules tested against human ether-à-go-go-related gene (hERG) potassium channel (human, UniProt Q12809) (assay: primary screen, population patch clamp on CHO cells stably expressing hERG; higher = less effect of the substance).
Chain of human ether-à-go-go-related gene (hERG) potassium channel (Q12809 whole entry, looked up): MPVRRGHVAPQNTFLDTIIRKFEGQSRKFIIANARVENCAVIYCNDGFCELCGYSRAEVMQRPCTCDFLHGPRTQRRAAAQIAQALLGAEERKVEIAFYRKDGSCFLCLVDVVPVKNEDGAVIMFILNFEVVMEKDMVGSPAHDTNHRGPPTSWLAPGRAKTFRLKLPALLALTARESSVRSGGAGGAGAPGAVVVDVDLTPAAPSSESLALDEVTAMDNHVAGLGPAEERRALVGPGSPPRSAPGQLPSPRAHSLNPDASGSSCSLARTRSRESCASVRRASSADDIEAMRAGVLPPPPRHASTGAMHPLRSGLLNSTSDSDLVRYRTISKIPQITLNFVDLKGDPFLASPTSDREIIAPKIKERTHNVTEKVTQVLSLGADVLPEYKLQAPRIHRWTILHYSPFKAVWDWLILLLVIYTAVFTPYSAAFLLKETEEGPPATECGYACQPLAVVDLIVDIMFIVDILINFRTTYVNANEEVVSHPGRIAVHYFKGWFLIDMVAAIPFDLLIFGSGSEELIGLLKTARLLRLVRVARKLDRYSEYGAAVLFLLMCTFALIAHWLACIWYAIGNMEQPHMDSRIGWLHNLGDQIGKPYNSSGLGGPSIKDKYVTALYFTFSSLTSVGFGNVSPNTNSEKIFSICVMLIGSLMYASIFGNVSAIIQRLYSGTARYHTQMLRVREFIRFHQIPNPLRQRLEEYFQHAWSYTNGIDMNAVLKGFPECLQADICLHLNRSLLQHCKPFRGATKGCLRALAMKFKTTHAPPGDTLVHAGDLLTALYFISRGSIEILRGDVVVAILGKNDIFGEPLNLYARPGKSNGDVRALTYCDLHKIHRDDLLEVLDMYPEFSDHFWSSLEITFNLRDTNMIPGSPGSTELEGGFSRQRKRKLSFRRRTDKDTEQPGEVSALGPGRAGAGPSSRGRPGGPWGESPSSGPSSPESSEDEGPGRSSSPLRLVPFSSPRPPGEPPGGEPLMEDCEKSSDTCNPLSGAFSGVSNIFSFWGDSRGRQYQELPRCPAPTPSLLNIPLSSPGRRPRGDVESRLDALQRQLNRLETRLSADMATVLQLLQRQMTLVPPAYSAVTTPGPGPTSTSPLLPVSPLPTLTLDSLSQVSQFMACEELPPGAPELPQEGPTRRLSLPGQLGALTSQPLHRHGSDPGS
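Further: peak tail current of the secondary pulse compared with the same well before compound.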

| SMILES | hERG current change (%, negative = inhibition) at 10uM |
| --- | --- |
| O=C(COC(=O)Cc1ccccc1[N+](=O)[O-])NCC1CCCCC1 | 0.647% |
| N#CCc1c(C#N)c(N)nc(N2CCOCC2)c1C#N | 1.34% |
| Cc1c(NC(=O)COC(=O)c2cc(-c3ccc(-c4ccccc4)cc3)nc3ccccc23)c(=O)n(-c2ccccc2)n1C | 28.4% |
| CCCCC1C2=C(CC(C)(C)CC2=O)OC2=C1C(=O)CC(C)(C)C2 | -9.48% |
| O=C(CCN1CCN(c2ccc(F)cc2)CC1)Nc1ccccc1F | -43% |
| CC(=O)NCCc1nc2cc(NC(=O)COc3cccc(C)c3)ccc2n1C | 6.53% |
| CCC(C)c1ccc(NC(=O)C/C(C)=N/NC(=O)c2cnccn2)cc1 (stereo not drawn) | -17.2% |
| N#Cc1ccc(NC(=O)COC(=O)CCNS(=O)(=O)c2ccccc2)cc1 | -34.4% |
| Cc1ccc(NC(=O)CN2CCN(Cc3ccccc3)CC2)cc1Cl | -46% |
| CNc1ccc(Oc2c(F)c(F)nc(F)c2F)cc1 | -0.34% |
| CCCCNC(=O)N(O)C1N(CCCC)C(=O)N(CC(=O)OC)C1(C)C (stereo not drawn) | 20% |
| O=C(NCc1ccccc1Cl)c1ccc(CS(=O)Cc2ccc(Cl)cc2)o1 (stereo not drawn) | -46.9% |
| Cc1cccc2sc(N(CCCN3CCOCC3)C(=O)CS(=O)(=O)c3ccc(F)cc3)nc12.Cl | -16.9% |
| COc1ccc(CNC(C)C2COc3ccccc3O2)c(OC)c1.O=C(O)C(=O)O (stereo not drawn) | -63.2% |
| CN(CC(=O)Nc1ccccc1Cl)C(=O)COC(=O)CN1C(=O)NC2(CCCC2)C1=O | 9.31% |
| O=C(Nc1cc(Cl)ccc1O)C1CC(c2ccccc2O)=NO1 (stereo not drawn) | -5.36% |
| COc1ccc(OC)c(S(=O)(=O)N2CCCC(C(=O)NCCN3CCOCC3)C2)c1 (stereo not drawn) | 21.2% |
| CCOc1ccc2nc(N3CCCC(C(=O)NC4CCCC4)C3)sc2c1 (stereo not drawn) | -0.903% |
| CC1CCN(CCC(=O)N2CCCc3c2c(=O)oc2ccc(O)cc32)CC1 | -14% |
| Cc1ccc(NC(=O)CC2SC(=NCC3CCCO3)NC2=O)cc1Cl (stereo not drawn) | -3.57% |
| Cc1ccc2c(c1)C1CN(C)CCC1N2C(=O)COc1ccc(N(C)C(=O)C(C)(C)C)cc1 (stereo not drawn) | -9.48% |
| CC(NC(=O)/C=C/c1ccco1)c1nc2ccccc2n1Cc1c(Cl)cccc1Cl (stereo not drawn) | -11% |
| CCN(C(=O)COC(=O)c1cc(Cl)ccc1OC)c1c(N)n(Cc2ccccc2)c(=O)[nH]c1=O | 4.46% |
| CC(=O)C(C)Oc1ccc2c3c(c(=O)oc2c1)CCCC3 (stereo not drawn) | -12.8% |
| CC(=O)C(c1ccccc1)C(c1ccccc1)C(C)[N+](=O)[O-] (stereo not drawn) | 14.3% |
| COc1ccc(N=CC2=C(Nc3ccc(OC)cc3)c3c(C)nn(-c4ccccn4)c3CC2)cc1 | -16.4% |
| O=c1[nH]c2cc3c(cc2cc1C(c1nnnn1Cc1ccccc1)N1CCN2CCCC2C1)OCCO3 (stereo not drawn) | -0.778% |

| SMILES | hERG current change (%, negative = inhibition) at 10uM |
| --- | --- |
| CC1=NN(C(N)=S)C(=O)C1N=Nc1ccccc1C(=O)O (stereo not drawn) | 22.1% |
| O=C(NCC1CCCO1)c1onc(CSc2ccc(F)c(F)c2)c1C(=O)O (stereo not drawn) | 1.63% |
| Cc1oc(-c2cccc(F)c2)nc1CN1CCCCC1CCc1ccccn1 (stereo not drawn) | -91.5% |
| CC(CNc1ccc([N+](=O)[O-])cc1)NC(=O)c1ccccc1Br (stereo not drawn) | -50.6% |
| CCOC(=O)Cn1ncc2c(=O)oc3ccccc3c21 | -0.743% |
| COc1cc(Cl)c(C)cc1NC(=O)CSc1nnc(-c2ccco2)n1CC(C)C | -62.1% |
| CCOc1ccc(C(=O)O/N=C(\N)c2ccc([N+](=O)[O-])cc2)cc1OCC | -6.93% |
| Cc1cccc(Nc2nc(N)nc(CCl)n2)c1 | -0.698% |
| Cc1ccc(-c2nnn(CC(=O)N(c3ccccc3F)C(CC(C)C)C(=O)NCC3CCCO3)n2)cc1 (stereo not drawn) | -13% |
| O=C(CNC(=O)c1ccco1)OCc1cccc(Cl)c1 | -7.25% |
| COc1ccc(CCn2c(-c3ccc(OC)cc3)nc3c(c(=O)c4ccccc4n3C)c2=O)cc1 | 11.4% |
| CCOC(=O)C1(CCCc2ccccc2)CCN(C(=O)CCc2cnn(C)c2)CC1 | -74.2% |
| O=C(CCN1CCN(c2ccccc2)CC1)N/N=C/c1ccccc1O | -16% |
| COc1ccc(OC)c(NC(=O)C(C)Oc2ccc(Br)cc2)c1 (stereo not drawn) | 5.96% |
| O=C(NCCCn1ccnc1)c1cc(-c2ccc(Cl)cc2)nc2ccccc12 | -68.8% |
| O=C(Nc1nc2n(n1)C(c1ccccc1)CC(c1ccc(Cl)cc1)N2)c1ccco1 (stereo not drawn) | -53.1% |
| Cc1ccc(S(=O)(=O)n2nc(C)c(Br)c2C)c(C)c1C | 20.8% |
| CN1CCC(N2CCN(c3cccc(C(F)(F)F)c3)CC2)CC1 | -12.8% |
| CC1CN(c2ccc([N+](=O)[O-])cc2C#N)CC(C)O1 (stereo not drawn) | -48.6% |
| OCCC1CN(Cc2cccc3c2OCO3)CCN1C1CCCC1 (stereo not drawn) | -20.4% |
| Cc1ccnc(SCc2cc(=O)c(OC(=O)c3ccco3)co2)n1 | 4.97% |
| Cc1oc2c(CN3CCCCC3C)c(O)ccc2c(=O)c1-c1ccc(Br)cc1 (stereo not drawn) | -50.9% |
| CCOc1cccc2sc(N(CCCN(C)C)C(=O)c3ccc(S(=O)(=O)N(C)Cc4ccccc4)cc3)nc12.Cl | -40.4% |
| COc1ccc(OC)c(C2C(C(=O)c3cc4ccccc4o3)=C(O)C(=O)N2c2cc(C)on2)c1 (stereo not drawn) | 2.7% |
| COc1ccc2[nH]cc(C(=O)CN(C)CCc3ccc(OC)c(OC)c3)c2c1 | -70.3% |
| CCCN1C(=O)C(NS(=O)(=O)c2ccc(N)cc2)(C(F)(F)F)C(C(=O)OC)=C1C (stereo not drawn) | 10.1% |
| Cc1oc(-c2ccccc2F)nc1CSCC(=O)NC1CC1 | 3.12% |

Source: article PMC4336329 (PLoS ONE, 2015)
